ChEMBL document CHEMBL3988442, “University of Dundee, Small-Polar-MMV Screening Library” (2021)
About 13,000 (27%) of roughly 48,000 compounds showed an effect of 50% or more. This is one part of the list.

What follows are compounds tested on Wolbachia pipientis (assay: Anti-Wolbachia Cell-Based Screen). Conditions: 5 µM.
Format: functional
Design: scale not given: in the data most compounds retested in dose-response had high values

SMILES	Percent Effect [%]
Fc1ccc(OCCCN2CCCC(Cn3cncn3)C2)cc1 (stereo not given)	107.3
Cc1cc(CN2CCC3(CC2)COC(COCC2CC2)C3)no1.O=C(O)C(F)(F)F (stereo not given)	95.48
CCCN1CCCN(c2ncccc2C(=O)N2CCCCC2)CC1	6.513
O=C1CCC2(CCCN(C(=O)C3CCCC3)C2)CN1CCc1c[nH]cn1 (stereo not given)	-4.42
CN(C)[C@@H]1CCN(C(=O)NC2CCCC2)[C@H]1Cc1ccncc1.O=C(O)C(F)(F)F.O=C(O)C(F)(F)F	-4.406
CCc1noc(C(C)SCCS(C)(=O)=O)n1 (stereo not given)	3.138
O=C(O)c1cccc(CC2CCN(c3ncccn3)CC2)c1	-1.664
CC(C)(C)C(=O)N1CCN(CCOc2cccc(C#N)c2)CC1	23.12
Cc1cc(=O)n(C)cc1NC(=O)CC1CCC1	-11.35
CCn1cc(NC(=O)Nc2ccc3c(c2)OCCO3)cn1	131.1
CN(C(=O)c1ccc(-n2ncc(C#N)c2N)cc1)C1CCCC1	106.6
c1ccc2sc(N3CCCC4(CCOC4)C3)nc2c1 (stereo not given)	-24.88
CC(C)N(C)CC(=O)NC1CCc2nccn2C1 (stereo not given)	10.39
Cc1cc(O)cc(=O)n1CCCC(=O)Nc1n[nH]c2cccc(F)c12	106.9
CN1CCN(C(=O)[C@@H]2CCO[C@@H]3CCN(c4ncccn4)C[C@@H]32)CC1	-8.422
O=C(Nc1ccc2ncsc2c1)N1CCCN([C@H]2COC[C@@H]2O)CC1	-6.319
Cc1ncsc1-c1nc(Cc2cccs2)nn1C1CCN(C)CC1	-9.082
Cc1nc(C)n(CC2CN(Cc3cccnc3)CCO2)n1 (stereo not given)	5.869
COc1ccc(Cl)cc1CS(=O)(=O)CC(=O)N(C)Cc1ccccc1F	-1.573
COc1ccc(OCCN(C)Cc2nc3c(cnn3C)c(=O)[nH]2)cc1	98.39
CC(=O)N1CCN(Cc2nnc(C(C)(C)C)o2)CC1	-8.386
O=C(CO)N1CC[C@@H](N2CCN(c3ccccc3F)CC2)[C@H](O)C1	5.557
CC(Cn1cccn1)NC(=O)NCCN1CCCCCC1=O (stereo not given)	-10.88
CCNC(=O)NC(=O)CN(CC(C)O)c1ccccc1 (stereo not given)	-6.081
CCC(CC)NC(=O)Cn1nc(C)nc1-c1ccccc1	0.4964

SMILES	Percent Effect [%]
COc1cc(N2CCC3(CC2)CN(C)C(=O)CO3)ncn1	113.9
CCN1CCC2(CN(C(=O)N(C)C)CC23CCN(CC2CC2)CC3)C1=O.O=C(O)C(F)(F)F (stereo not given)	-42.34
COCCN(Cc1nccs1)C(=O)c1cc(-c2ccc(C)s2)n[nH]1	-12.01
O=C(NCCN1CCCC1)c1cc2c(s1)CCN2c1ncccn1	97.7
COCCn1cc(NCc2c[nH]nc2C(C)(C)C)cn1	0.5813
Cc1nc(N2CCOCC2)nc(C)c1NC(=O)COc1ccccc1	15.56
CCc1nc(CN2CCCN(C(=O)COC(C)C)CC2)cs1	23.5
Fc1cccc(Oc2ccc(CNCC3CNc4ccnn4C3)cn2)c1 (stereo not given)	5.815
CCN(CC)Cc1ccccc1NC(=O)N(C)Cc1ccccc1O	-1.773
Cc1nccn1-c1ccc(C(C)NCc2ncc[nH]2)cc1 (stereo not given)	-20.7
CCOCC(=O)N1Cc2nccn2CC(CN2CCCC2)C1.O=C(O)C(F)(F)F (stereo not given)	-4.064
O=C(c1ccco1)N1CCC(n2nc(-c3cccs3)ccc2=O)CC1	64.54
COc1cc(CNc2cc(-c3ccoc3C)nn2CCO)ccc1F	9.115
Cc1nc(NCc2ccc(F)cc2)cc(C2CCCN2)n1.Cl (stereo not given)	123.2
CCCOc1ccc(C(=O)N2CCN3CCNC(=O)C3C2)cc1Cl (stereo not given)	-5.744
Cc1nc(N)sc1C(=O)N1CCC(C(O)Cc2ccccc2)CC1 (stereo not given)	104.4
COCC1CN(C(=O)N2CCCC2)Cc2cnn(CC3CCCC3)c21 (stereo not given)	9.026
CCCC(=O)NC(C(=O)OC)c1cc(F)ccc1F (stereo not given)	95.91
Cc1cc(NC(=O)CN2CCOC(Cn3nc(C)cc3C)C2)n(C)n1 (stereo not given)	-0.6717
NC(=O)CCN(C(=O)c1cccc2c1OCO2)c1ccccc1	16.64
CN(C)CC1(O)CCN(S(=O)(=O)c2cccc(F)c2)C1 (stereo not given)	142.4
CC(C)(C)OCCN(Cc1cccc(O)c1)C1CCC(O)CC1 (stereo not given)	-0.1894
Cc1cccc(CN2CCCC(O)(CNCc3cccc(F)c3)C2=O)c1 (stereo not given)	-1.044
C[S+]([O-])c1nncn1CCc1ccccc1 (stereo not given)	-4.603
CCC(NC(N)=O)c1ccccc1OCC(=O)N1CCCC1 (stereo not given)	-5.34

SMILES	Percent Effect [%]
Cn1cc(C(=O)N2CCCC(c3ccncc3)C2)cn1 (stereo not given)	78.37
COc1ccnc(CNc2nc(C)nc3ccsc23)c1	-33.44
COc1cccc(CNC(=O)CN2CCCCC2Cn2cccn2)c1 (stereo not given)	0.3805
Cc1occc1C(=O)NCC(=O)N(C)CCCOc1ccc(F)cc1	-0.7534
N#Cc1ccc(N2CCCN(CCCn3cncn3)CC2)cc1	-1.933
O=C1NCCCCC1SCc1coc(-c2ccccc2)n1 (stereo not given)	-18.22
CC(C)c1ncc2c(n1)CN(Cc1nc3c(F)cccc3[nH]1)CC2	-0.8884
CC[C@H]1N(CC2CCOCC2)CCC[C@]12CCC(=O)N2.O=C(O)C(F)(F)F	-18.34
Cc1nc(C)n(C2CCCN(C(=O)COc3cccc(C#N)c3)C2)n1 (stereo not given)	83.98
CC(C)n1cc(C(=O)NCC(CO)Cc2cccs2)cn1 (stereo not given)	100.7
CN(Cc1cccnc1)Cc1cn2c(n1)CN(C1CCOC1)CC2.O=C(O)C(F)(F)F.O=C(O)C(F)(F)F.O=C(O)C(F)(F)F (stereo not given)	86.19
NC(=O)CN(C(=O)Cc1cccc(C(F)(F)F)c1)C1CCCC1	0.7845
CC(C)CC(O)C1CCN(C(=O)c2ccc(C(C)C)[nH]c2=O)CC1 (stereo not given)	-16.76
COCC1CC2(CCN(C(=O)c3occc3C)CC2)CO1 (stereo not given)	-1.906
Cc1ccc(-c2n[nH]cc2CNCC2CCN(CC(F)(F)F)C2)o1.Cl (stereo not given)	-7.389
Cc1cncc(C(=O)N2CCC3(CCCN(c4nncs4)C3)C2)c1.O=C(O)C(F)(F)F (stereo not given)	-14.05
CCOc1ccccc1Nc1nc2c(C)nn(C)c2c(=O)n1C	-3.425
COCC1CN(C(=O)Nc2cc(-n3cccc3)ccc2F)CCO1 (stereo not given)	0.4358
O=C(NCC1CC1)[C@@H]1CC[C@@H]2[C@@H](CCN2Cc2ccco2)O1.O=C(O)C(F)(F)F	95.42
N#CCC(=O)NCc1nnc2n1CCN(Cc1nccs1)C2	-14.07
CCn1ncc2c1C(COC)CN(Cc1cccnc1)C2.O=C(O)C(F)(F)F.O=C(O)C(F)(F)F.O=C(O)C(F)(F)F (stereo not given)	103
CCC(CO)N(Cc1ccsc1)Cc1cccc(O)c1 (stereo not given)	4.07
CNC(=O)C1(c2cnccn2)CCCN1C(=O)c1ccccc1 (stereo not given)	95.42
O=C(c1cc(Br)c[nH]1)N1CCN(Cc2ccco2)CC1	-4.103
O=C(c1ccc(Cl)o1)N1CCCN(Cc2cscn2)CC1	4.253

SMILES	Percent Effect [%]
CCn1nc(Br)nc1Sc1ccccc1NC(C)=O	119.4
O=C(O)C(F)(F)F.O=C(O)C(F)(F)F.O[C@H]1CCN(Cc2ccoc2)[C@H]1Cc1cccnc1	-11.6
O=C(c1cnn(-c2ccccc2)c1)N1CCN(c2cnccn2)CC1	-7.881
Cc1csc2cc(C(=O)NC3CC3)cnc12	125.4
CC(=O)Nc1nc(C(=O)N2CCCC(n3ccnc3)C2)cs1 (stereo not given)	-0.04658
CN1CCOC2(CCCN(C(=O)C3CCCCC3)C2)C1.O=C(O)C(F)(F)F (stereo not given)	-15.05
O=C(CCc1ccco1)N1CCCN(Cc2cscn2)CC1	110.3
CCn1c(C)cc(C(=O)N2CCCC(n3nc(C)nc3C)C2)c1C (stereo not given)	-3.865
Cc1ccc(NC(=O)Nc2cnc(N3CCN(C)CC3)nc2)c(Cl)c1	-7.625
c1cnc(N2CCN(Cc3nnnn3C3CC3)CC2)nc1	-20.27
Cc1[nH]ncc1CCCNC(=O)Nc1ccc(C#N)cc1	-18.53
NC(=O)C1CCN(CCCNC(=O)Nc2nncs2)CC1	106.6
CN(Cc1ccccc1)C(=O)c1nc(S(C)(=O)=O)n2ccccc12	-0.6664
Cc1cc(C)n(CC(=O)N2CCCCC2CCc2cccs2)c(=O)n1 (stereo not given)	103.5
COCCS(=O)(=O)Nc1cc(Cl)ccn1	7.348
Cc1cccnc1CN1CCC(c2nnc(Cn3cccn3)n2C)CC1	7.8
CNc1nc(CNC(=O)Nc2ccccc2OC(C)C)cs1	-5.433
CC(CCn1cccn1)N1CCC(n2cc(C(C)(C)N)nn2)CC1 (stereo not given)	-1.676
CC(=O)Oc1ccnc(C(F)(F)F)c1C(C)=O	6.517
COc1cc(CN(C)C(=O)NCc2cccc3c2OCO3)ccc1SC	-31.12
O=C(CCc1nnc2ccccn2c1=O)NCc1ccc2c(c1)OCO2	110.3
CCCn1nnnc1CSc1nccn1Cc1ccccn1	-4.795
CN1CCC(n2nc(Cc3cccc(Cl)c3)nc2Cn2cnnn2)CC1	20.47
Cc1nc(C2CCCN(S(C)(=O)=O)C2)sc1Br (stereo not given)	114.6
CN(C)C(=O)C1CCCN(C(=O)c2ccccc2-n2cc(CN)cn2)C1 (stereo not given)	125.8
